Laboratory results as given in PubChem BioAssay AID1159580 (chemical genetic matrix, 2015).
The campaign covered roughly 5,500 compounds. About 2,000 (36%) were called active. Inconclusive results (about 18%) are left out. No stated cut-off is given here; in the data, active means normalized growth mostly below about 0.91 (no sharp cut-off); inconclusive means no clear call, values can overlap the other calls; inactive means mostly above about 0.92. The list shows a part of the results.

Test: chemical genetic growth profiling, strain panel (AID 1159580);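 further: tested at 20 µM; growth read once vehicle control cultures reached saturation at 30 °C; 1 = growth at the plate median or of vehicle wells; lower values mean less growth of the strain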
Conditions: growth OD
[1] = S. cerevisiae deletion strains, locus YHR030C, strain SLT2, hits give low values

Measured: normalized growth

CCCCOc1cc(C(=O)O)ccc1OC
inactive: S. cerevisiae deletion strains, locus YAL013W, strain DEP1, hits give low values 0.97 | S. cerevisiae deletion strains, locus YBR229C, strain ROT2, hits give low values 0.984 | S. cerevisiae deletion strains, locus YDL101C, strain DUN1, hits give low values 0.987 | S. cerevisiae deletion strains, locus YDR150W, strain NUM1, hits give low values 0.988 | S. cerevisiae deletion strains, locus YEL061C, strain CIN8, hits give low values 1.01 | S. cerevisiae deletion strains, locus YGR078C, strain PAC10, hits give low values 0.971 | S. cerevisiae deletion strains, locus YGR229C, strain SMI1, hits give low values 1 | [1] 0.999 | S. cerevisiae deletion strains, locus YHR087W, strain rtc3, hits give low values 0.977 | S. cerevisiae deletion strains, locus YJR043C, strain POL32, hits give low values 0.985 | S. cerevisiae deletion strains, locus YJR075W, strain HOC1, hits give low values 0.962 | S. cerevisiae deletion strains, locus YLR039C, strain RIC1, hits give low values 1.02 | S. cerevisiae deletion strains, locus YLR058C, strain SHM2 (second series), hits give low values 0.979 | S. cerevisiae deletion strains, locus YLR085C, strain ARP6, hits give low values 1.01 | S. cerevisiae deletion strains, locus YLR262C, strain YPT6, hits give low values 1.04 | S. cerevisiae deletion strains, locus YML094W, strain GIM5, hits give low values 1 | S. cerevisiae deletion strains, locus YMR219W, strain ESC1, hits give low values 0.975 | S. cerevisiae deletion strains, locus YMR263W, strain SAP30, hits give low values 0.977 | S. cerevisiae deletion strains, locus YMR307W, strain GAS1, hits give low values 0.956 | S. cerevisiae deletion strains, locus YNL128W, strain TEP1, hits give low values 1.02 | S. cerevisiae deletion strains, locus YNL153C, strain GIM3, hits give low values 0.979 | S. cerevisiae deletion strains, locus YNL298W, strain CLA4 (second series), hits give low values 1.03 | S. cerevisiae deletion strains, locus YNL322C, strain KRE1, hits give low values 0.976 | S. cerevisiae deletion strains, locus YNR030W, strain Alg12, hits give low values 0.999 | S. cerevisiae deletion strains, locus YPL055C, strain LGE1, hits give low values 0.941 | S. cerevisiae deletion strains, locus YPL241C, strain CIN2, hits give low values 1.01 | S. cerevisiae deletion strains, locus YPR135W, strain CTF4, hits give low values 1.04 | S. cerevisiae strains, strain wild type, hits give low values 1.02

COc1cc(OC)c(C(=O)CCCN2CCCC2)c(OC)c1
inactive: [1] 1.07 | S. cerevisiae deletion strains, locus YHR079C, strain IRE1, hits give low values 1.04 | S. cerevisiae deletion strains, locus YJL095W, strain BCK1, hits give low values 1.03 | S. cerevisiae deletion strains, locus YJR066W, strain TOR1, hits give low values 0.973 | S. cerevisiae deletion strains, locus YLR113W, strain HOG1, hits give low values 1.01 | S. cerevisiae deletion strains, locus YNL183C, strain NPR1, hits give low values 0.973 | S. cerevisiae deletion strains, locus YOR231W, strain MKK1, hits give low values 1.03 | S. cerevisiae deletion strains, locus YPL256C, strain CLN2, hits give low values 1.05
